Among the data in PubChem BioAssay (EPA / NIEHS) are outcome and AC50 values, retold here.

Results filed as inconclusive are left out. Active and inactive are the calls of the source. The calls were made as follows: active = hit-call score of the fitted dose curve at least 0.9, where 1 is the maximum; inconclusive = response in the unintended direction; inactive = score below 0.9.

human Peroxisome Proliferator-activated Receptor delta (PPARd), PPARD (gene 5467), sequence (Q03181 whole entry, looked up): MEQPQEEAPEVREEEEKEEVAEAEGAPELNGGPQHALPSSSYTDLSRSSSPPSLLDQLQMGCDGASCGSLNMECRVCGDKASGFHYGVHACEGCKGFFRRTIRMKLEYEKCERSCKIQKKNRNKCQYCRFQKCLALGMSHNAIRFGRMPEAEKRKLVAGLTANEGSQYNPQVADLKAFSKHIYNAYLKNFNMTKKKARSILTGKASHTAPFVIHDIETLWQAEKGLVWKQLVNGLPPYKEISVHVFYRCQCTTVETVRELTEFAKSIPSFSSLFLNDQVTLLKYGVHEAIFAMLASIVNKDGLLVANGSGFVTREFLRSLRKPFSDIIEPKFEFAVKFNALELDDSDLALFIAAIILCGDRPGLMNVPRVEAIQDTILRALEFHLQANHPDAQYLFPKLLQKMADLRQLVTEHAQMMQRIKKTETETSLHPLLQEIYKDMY

This assay has as its target human Peroxisome Proliferator-activated Receptor delta (PPARd), PPARD (gene 5467) (UniProt Q03181). Put plainly: ATG_PPARd_TRANS: Attagene TRANS-FACTORIAL HepG2 Assay for human Peroxisome Proliferator-activated Receptor delta (PPARd) (AID 2283002). As for the experimental part: ATG_TRANS is a cell-based, multiplexed-readout assay that uses HepG2, a human liver cell line, with measurements taken at 24 hours after chemical dosing in a 24-well plate.ATG_PPARd_TRANS is one of 30 assay component(s) measured or calculated from the ATG_TRANS assay. It is designed to make measurements of mRNA induction, a form of inducible reporter, as detected with fluorescence intensity signals by Reverse transcription polymerase chain reaction (RT-PCR) and Capillary electrophoresis technology.Data from the assay component ATG_PPARd_TRANS was analyzed into 1 assay endpoint. This assay endpoint, ATG_PPARd_TRANS, was analyzed in the positive analysis fitting direction relative to DMSO as the negative control and baseline of activity. Using a type of inducible reporter, measures of mRNA for gain-of-signal activity can be used to understand the reporter gene at the transcription factor-level as they relate to the gene PPARD. Furthermore, this assay endpoint can be referred to as a primary readout, because this assay has produced multiple assay endpoints where this one serves a reporter gene function. To generalize the intended target to other relatable targets, this assay endpoint is annotated to the nuclear receptor intended target family, where the subfamily is non-steroidal.
Human liver HepG2 cells are transiently transfected with multiple reporter transcription units (MRTUs) in 6-well plates using FuGene 6 reagent (Roche; 3 ml FuGene/1 mg DNA). The MRTU constructs are regulated by a cis-regulating element (promoter). […] A major difference between the CIS and TRANS system is that in CIS activities of endogenous TFs are measured, whereas the TRANS assay evaluates changes in activities of exogenous, chimeric NR-Gal4 proteins. […] At the end of 24 hour incubation, total RNA was isolated using TriZol reagent (Invitrogen). The isolated RNA is then reverse-transcribed using oligo(dT) primer and Mo-MLV reverse transcriptase (Invitrogen) with DNAse I (Ambion) treatment for 30 min. The one-tenth of the produced cDNA was amplified by PCR using Taq DNA polymerase (Invitrogen) and two reporter sequence-specific primers. The PCR products were fluorescently labeled by primer extension with 6-arboxyfluorescein (6-FAM) 5'-labeled reporter sequence-specific primer (2 min at 95 C, 20 s at 68 C and 10 min at 72 C) and these products were digested with 5U of HpaI (New England Biolabs) for 2h at 37 C. The fragments were purified using Qiaquick PCR columns (Qiagen), analyzed on an ABI 3130xL genetic analyzer (Applied Biosystems) with peak positions identified by using a set of X-rhodamine (ROX)-labeled MapMarker1000 molecular weight standards (BioVentures). The raw capillary electrophoresis data was processed using Attagraph software (Attagene).
For `O=C(O)c1cc(I)cc(I)c1I`, the molecule was classed as inactive.

`O=C/C(Cl)=C(/Cl)C(=O)O`: the call was inactive.

Take `Oc1ccc(Cc2ccc(O)cc2)cc1`: the molecule was called inactive.

As for `O=C(N[C@H]1CN2CCC1CC2)c1ccc2c(c1)OCCO2`, the molecule was classed as inactive.

On to `CCN(CC)C(=O)C(Cl)=C(C)OP(=O)(OC)OC`, for which the outcome was inactive.

`CN(C)c1ccc(N=O)cc1`: the molecule was called inactive.

Take `CCOC(=O)CCN(SN(C)C(=O)Oc1cccc2c1OC(C)(C)C2)C(C)C`: the molecule was classed as inactive.

Regarding `C[C@H]1C(=O)O[C@@H]2CCN3CC=C(COC(=O)[C@](C)(O)[C@]1(C)O)[C@H]23`, the molecule was classed as inactive.

For the molecule `CC1(C)[C@H](C(=O)O[C@H](C#N)c2cccc(Oc3ccccc3)c2)[C@@H]1/C=C(\Cl)C(F)(F)F`, the molecule was called inactive.

`O=C(O)COc1cc(Cl)c(Cl)cc1Cl`: the result was inactive.

With `O=C(O)CC(O)(CC(=O)O)C(=O)O`, the molecule was called inactive.

On to `CC(C)=CC1C(C(=O)OCc2cccc(Oc3ccccc3)c2)C1(C)C` (stereo not given), for which the call was inactive.

Regarding `COCCl`, the molecule was called inactive.

`CC(C)(c1ccc(O)c(-c2ccccc2)c1)c1ccc(O)c(-c2ccccc2)c1`: the molecule was called inactive.

`C[CH2][Hg][S]c1ccccc1C(=O)O`: the molecule was called inactive.

For the molecule `OC(Cc1ccccc1Cl)(Cn1cncn1)C1(Cl)CC1` (stereo not given), the result was inactive.

With `CCOc1cc(C=O)ccc1O`, the call was inactive.

Turning to `O=C(CCl)NCO`, the result was inactive.

For the molecule `N#Cc1cccnc1`, the call was inactive.

Turning to `Nc1ncn[nH]1`, the molecule was classed as inactive.

Take `O=S(=O)(F)C(F)(F)C(F)(F)C(F)(F)C(F)(F)F`: the call was inactive.

With `CCCCCCCCCCCCCCC(Br)C(=O)O` (stereo not given), the AC50 was 7.74 µM (active).

As for `COc1ccc([N+](=O)[O-])cc1O`, the molecule was called inactive.

Turning to `CCC[CH2][Sn]([Cl])([Cl])[CH2]CCC`, the molecule was called inactive.

`Brc1c(Br)c(Br)c(Oc2c(Br)c(Br)c(Br)c(Br)c2Br)c(Br)c1Br`: the molecule was classed as inactive.

Turning to `Cc1cccc(OP(=O)(Oc2cccc(C)c2)Oc2cccc(C)c2)c1`, the molecule was called inactive.

With `O=S1(=O)OC(c2cc(Br)c(O)c(Br)c2)(c2cc(Br)c(O)c(Br)c2)c2ccccc21`, the molecule was called inactive.

For the molecule `NC(=O)CCl`, the outcome was inactive.

For the molecule `BrCc1ccc(Br)cc1`, the outcome was inactive.

With `CCOP(=S)(OCC)Oc1ccc(Cl)cc1Cl`, the molecule was classed as inactive.

For `C=CCCl`, the call was inactive.

On to `CC(C)C(C)(N)C#N` (stereo not given), for which the result was inactive.

For the molecule `CCC[N+](CCC)(CCC)CCC`, the outcome was inactive.

As to `Brc1ccc(Br)cc1`, the outcome was inactive.

`CCCCOC(=O)COC(=O)c1ccccc1C(=O)OCCCC`: the result was inactive.

`Clc1cccc(Cl)c1Cl`: the molecule was classed as inactive.

In the case of `Clc1cc(C(Cl)(Cl)Cl)cnc1Cl`, the molecule was called inactive.

On to `CC(C)(C)c1ccccc1O`, for which the call was inactive.

For the molecule `CCCCS(=O)(=O)Cl`, the molecule was called inactive.

With `O=C(Nc1ccc(Br)cc1)c1cc(Br)cc(Br)c1O`, the molecule was called inactive.

As usually defined, the AC50 is the concentration giving half of the maximal activity seen.
